Our source for the z-score values is PubChem BioAssay.

Structures are written as SMILES. Calls of active or inactive are those of the source.

The first test is described as follows: plasmodial surface anion channel blockers, osmotic lysis – cell-based, P. falciparum Indochina, OD700, 18 h, primary screen (AID 1157). The settings on record: P. falciparum Indochina infected erythrocytes, osmotic lysis OD700, 18 h; higher = more signal, called active from +8 up or from −8 down.
As to `O=C1OCCC/C=C\[C@H]2OC34C=CCN(c5ccc6ccccc6c5)C(=O)[C@H]3N(CCCCCO)C(=O)[C@@H]4C12` (stereo partly specified), the z-score was -0.181 (inactive).
In the case of `CC(C)CNC(=O)[C@@]1(Cc2ccccc2I)c2ccccc2C(=O)N(Cc2ccccc2C(F)(F)F)[C@H]1c1ccc(CO)cc1`, the z-score was 0.525 (inactive).
For `C#CCOc1ccc(C[C@@H](C(=O)OC)N(CC#C)[C@@H](/C=C/C2CC2)[C@H](O)Cc2ccccc2)cc1`, the z-score is -0.111 (inactive).
Same read-out and setting: the figure for `CCOC(=O)[C@H]1C/C=C/C[C@H](C(=O)OCC)C(=O)O[C@H]2[C@@H](OC)O[C@H](CO)[C@@H](OC(=O)c3ccc(Br)cc3)[C@@H]2OC1=O` is 0.877 (inactive).
Still for that read-out and setting: with `O=C1[C@@]23C=C(Br)[C@H](C[C@@H]2COC3)[C@]12CO2` the figure was -0.334 (inactive).
Same read-out and setting: the figure for `O=C1NC(=O)C2C1C=CC(C(O)c1ccc(-c3ccccc3)s1)N2Nc1ccc(Cl)cc1Cl` (stereo unspecified) is 1.07 (inactive); for `C=C(C(=O)CC[C@H](OC(C)=O)c1ccccc1OCCO)C(C)C` it is -0.431 (inactive); for `O=C1C2C=CC(C(O)COCc3ccccc3)N(Nc3ccc([N+](=O)[O-])cc3)C2C(=O)N1c1ccccc1` (stereo unspecified) it is -0.809 (inactive).
In the case of `COCC(=C=CC[C@H](O)c1cccc(OCCO)c1)CCO`, the z-score was 0.0864 (inactive).
On the same count and under the same terms, with `NCCCCCCNC(=O)[C@H]1C[C@H]2C(=O)N[C@@H](Cc3ccccc3)C(=O)N2[C@H]1c1cccc(OCCO)c1` the figure was 0.472 (inactive).
Take `CCCCCN1CC=CC23O[C@@H]4C=CCOC(=O)[C@@H]4[C@H]2C(=O)N(C(C)CO)[C@@H]3C1=O` (stereo partly specified): the z-score was 0.0638 (inactive).
Regarding `CC(c1ccccc1)C(O)C1C=CC2C(=O)N(C)C(=O)C2N1NC(=O)OC(C)(C)C` (stereo unspecified), the z-score is 0.508 (inactive).
With `COCCCNC(=O)[C@@H]1c2ccccc2C(=O)N(Cc2ccccc2)[C@H]1c1ccc(CO)cc1`, the z-score is 0.129 (inactive).
As to `COCCOC(=O)N1C(=O)[C@@]2(c3cc(C#CCCO)ccc31)[C@H](c1ccc(OCCO)cc1)N1[C@H](c3ccccc3)[C@H](c3ccccc3)OC(=O)[C@H]1[C@@H]2C(N)=O`, the z-score was 0.932 (inactive).
With `COc1ccc(C(=O)Nc2ccc(CN3C(=O)[C@]4(O[C@H](CC(=O)N5CCC[C@H]5CO)[C@@H]([Si](C)(C)c5ccc(OC)cc5)[C@@H]4C)c4ccccc43)cc2)cc1`, the z-score was 0.598 (inactive).
As to `C=CC[C@]1(C(N)=O)COC(c2ccc(OCCCO)cc2)=N1`, the z-score is 0.322 (inactive).
As to `COC(=O)[C@@]1(Cc2ccccc2)[C@H]2c3cc(C(=O)N(C)C)n(CCc4c[nH]c5ccc(O)cc45)c3C[C@H]2CN1C(=O)c1ccccc1`, the z-score is -1.32 (inactive).
Same read-out and setting: with `COc1ccc(C#Cc2ccc3c(c2)[C@]2(C(=O)N3)[C@H](c3ccc(O)cc3)N3[C@H](c4ccccc4)[C@H](c4ccccc4)OC(=O)[C@H]3[C@@H]2C(=O)N2CCc3cc(OC)c(OC)cc3C2)cc1` the figure was 0.196 (inactive); with `O=C1OCCC=C[C@H]2OC34C=CCN(Cn5nnc6ccccc65)C(=O)[C@H]3N(CCO)C(=O)[C@@H]4C12` (stereo partly specified), 0.601 (inactive).
On the same count and under the same terms, the figure for `CC(C)Cc1ccc(CN2CC[C@@H](N)C2)cc1` is 0.525 (inactive); for `C[N+](C)(C)CCCCCCNC(=O)[C@H]1C[C@H]2C(=O)N[C@@H](Cc3ccccc3)C(=O)N2[C@H]1c1cccc(OCCO)c1` it is 0.719 (inactive).
On to `CO[C@H]1O[C@H](CO)[C@@H](OC(=O)Nc2ccc(Oc3ccccc3)cc2)[C@H](OC(=O)Nc2ccc3c(c2)OCO3)[C@@H]1OC(=O)Nc1ccc2c(c1)OCO2`, for which the z-score is 1.7 (inactive).
Still for that read-out and setting: with `C=C(CCCC)/C(=C/C[C@@H](OC(C)=O)c1ccccc1OCCO)c1cc(C(=O)OC)ccc1OC` the figure was 1.71 (inactive).
With `C=CCC(OC(C)=O)[C@@H]1[C@@H](N(Cc2cc3ccccc3o2)C(=O)Cc2ccc(OC)cc2)c2cc(OCCCO)ccc2N1C(=O)c1ccc2ccccc2c1` (stereo partly specified), the z-score was -0.0343 (inactive).
`O=C1C2C=CC(C(O)c3c(F)cccc3Cl)N(Nc3ccccc3F)C2C(=O)N1c1ccccc1` (stereo unspecified): the z-score was 1.1 (inactive).
On to `CN(C)C(=O)[C@]1(Cc2ccccc2)N=C(c2ccc(OCCCO)cc2)O[C@@H]1c1ccccc1N=[N+]=[N-]`, for which the z-score is 4.27 (inactive).

A further test is described as follows: S6 kinase pathway phospho-S6 level changes – cell-based, A549, cytoblot, luminescence, serum-stimulated, primary screen (AID 1158).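 Note: serum-stimulated A549 lung adenocarcinoma cells; signal is phosphorylated S6 detected by cytoblot immunostaining with HRP secondary.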 The settings on record: 5 h, higher = more signal.
For the molecule `O=C(CS)NCCCCCNC(=O)[C@@H]1C[C@@H]2C(=O)NCC(=O)N2[C@@H]1c1cccc(OCCO)c1`, the z-score was determined as 1.86.
`O=C(CS)NCCCCCNC(=O)[C@H]1C[C@H]2C(=O)NCC(=O)N2[C@H]1c1cccc(OCCO)c1` came in with a z-score of -0.61.
As for `CN(C)CCCCNC(=O)[C@@H]1C[C@@H]2C(=O)N[C@@H](CCCCN)C(=O)N2[C@@H]1c1ccc(O)cc1`, the z-score was 0.297.
`COc1ccc(CCNC(=O)[C@@]2(C)c3ccccc3C(=O)N(c3ccc(C)cn3)[C@H]2c2ccc(CO)cc2)cc1` returned a z-score of -0.0316.
As for `O=C(NCCN1CCOCC1)[C@@H]1c2ccccc2C(=O)N(Cc2cc(C(F)(F)F)cc(C(F)(F)F)c2)[C@H]1c1ccc(CO)cc1`, the z-score was -0.474.
Turning to `O=C(NCc1ccccc1)[C@@H]1c2ccccc2C(=O)N(C2Cc3ccccc3C2)[C@H]1c1ccc(CO)cc1`, the z-score was -0.543.
On to `COCCOC(=O)N1C(=O)[C@@]2(c3cc(C#CC4(O)CCCCCC4)ccc31)[C@H](C(=O)Nc1nc3ccccc3s1)[C@H]1C(=O)O[C@H](c3ccccc3)[C@H](c3ccccc3)N1[C@@H]2c1ccccc1OCCO`, for which the z-score amounted to 0.476.
Regarding `CC1CC/C=C\[C@H]2OC34C=CCN(c5ccc6ccccc6c5)C(=O)[C@H]3N(CCO)C(=O)[C@@H]4C2C(=O)O1` (stereo partly specified), the z-score came to 0.21.
`O=C1O[C@@H](c2ccccc2)[C@@H](c2ccccc2)N2[C@@H](c3ccc(OCCO)cc3)[C@]3(C(=O)Nc4ccc(C#CCCO)cc43)[C@@H](C(=O)NC[C@H](O)c3ccccc3)[C@H]12` had a z-score of 0.136.
The molecule `O=C1OCCC/C=C\[C@H]2OC34C=CCN(c5ccc6ccccc6c5)C(=O)[C@H]3N(CCCCCO)C(=O)[C@@H]4C12` (stereo partly specified) had a z-score of -0.839.
Take `CC(C)CNC(=O)[C@@]1(Cc2ccccc2I)c2ccccc2C(=O)N(Cc2ccccc2C(F)(F)F)[C@H]1c1ccc(CO)cc1`: the z-score is -0.146.
Consider `C#CCOc1ccc(C[C@@H](C(=O)OC)N(CC#C)[C@@H](/C=C/C2CC2)[C@H](O)Cc2ccccc2)cc1`, for which the z-score was -0.138.
For `CCOC(=O)[C@H]1C/C=C/C[C@H](C(=O)OCC)C(=O)O[C@H]2[C@@H](OC)O[C@H](CO)[C@@H](OC(=O)c3ccc(Br)cc3)[C@@H]2OC1=O`, the z-score turned out to be 0.0379.
In turn, `O=C1[C@@]23C=C(Br)[C@H](C[C@@H]2COC3)[C@]12CO2` registered a z-score of 0.424.
Consider `O=C1NC(=O)C2C1C=CC(C(O)c1ccc(-c3ccccc3)s1)N2Nc1ccc(Cl)cc1Cl` (stereo unspecified), for which the z-score was -1.09.
In turn, `C=C(C(=O)CC[C@H](OC(C)=O)c1ccccc1OCCO)C(C)C` had a z-score of 0.66.
On the same count and under the same terms, with `O=C1C2C=CC(C(O)COCc3ccccc3)N(Nc3ccc([N+](=O)[O-])cc3)C2C(=O)N1c1ccccc1` (stereo unspecified) the figure was 0.213.
For `COCC(=C=CC[C@H](O)c1cccc(OCCO)c1)CCO`, the z-score stood at 0.0095.
Still for that read-out and setting: with `NCCCCCCNC(=O)[C@H]1C[C@H]2C(=O)N[C@@H](Cc3ccccc3)C(=O)N2[C@H]1c1cccc(OCCO)c1` the figure was -0.147; with `CCCCCN1CC=CC23O[C@@H]4C=CCOC(=O)[C@@H]4[C@H]2C(=O)N(C(C)CO)[C@@H]3C1=O` (stereo partly specified), 1.43.
Molecule `CC(c1ccccc1)C(O)C1C=CC2C(=O)N(C)C(=O)C2N1NC(=O)OC(C)(C)C` (stereo unspecified) gave a z-score of -0.683.
The molecule `COCCCNC(=O)[C@@H]1c2ccccc2C(=O)N(Cc2ccccc2)[C@H]1c1ccc(CO)cc1` had a z-score of -0.0034.
As for `COCCOC(=O)N1C(=O)[C@@]2(c3cc(C#CCCO)ccc31)[C@H](c1ccc(OCCO)cc1)N1[C@H](c3ccccc3)[C@H](c3ccccc3)OC(=O)[C@H]1[C@@H]2C(N)=O`, the z-score is -0.296.
As for `COc1ccc(C(=O)Nc2ccc(CN3C(=O)[C@]4(O[C@H](CC(=O)N5CCC[C@H]5CO)[C@@H]([Si](C)(C)c5ccc(OC)cc5)[C@@H]4C)c4ccccc43)cc2)cc1`, the z-score amounted to 0.424.
In turn, `C=CC[C@]1(C(N)=O)COC(c2ccc(OCCCO)cc2)=N1` had a z-score of 0.537.
`COC(=O)[C@@]1(Cc2ccccc2)[C@H]2c3cc(C(=O)N(C)C)n(CCc4c[nH]c5ccc(O)cc45)c3C[C@H]2CN1C(=O)c1ccccc1` gave a z-score of 1.82.
Molecule `COc1ccc(C#Cc2ccc3c(c2)[C@]2(C(=O)N3)[C@H](c3ccc(O)cc3)N3[C@H](c4ccccc4)[C@H](c4ccccc4)OC(=O)[C@H]3[C@@H]2C(=O)N2CCc3cc(OC)c(OC)cc3C2)cc1` showed a z-score of -0.0494.
Consider `O=C1OCCC=C[C@H]2OC34C=CCN(Cn5nnc6ccccc65)C(=O)[C@H]3N(CCO)C(=O)[C@@H]4C12` (stereo partly specified), for which the z-score was -0.18.
Still for that read-out and setting: the figure for `CC(C)Cc1ccc(CN2CC[C@@H](N)C2)cc1` is 0.412.
Still for that read-out and setting: with `C[N+](C)(C)CCCCCCNC(=O)[C@H]1C[C@H]2C(=O)N[C@@H](Cc3ccccc3)C(=O)N2[C@H]1c1cccc(OCCO)c1` the figure was -0.62.
Regarding `CO[C@H]1O[C@H](CO)[C@@H](OC(=O)Nc2ccc(Oc3ccccc3)cc2)[C@H](OC(=O)Nc2ccc3c(c2)OCO3)[C@@H]1OC(=O)Nc1ccc2c(c1)OCO2`, the z-score was determined as 0.377.
The molecule `C=C(CCCC)/C(=C/C[C@@H](OC(C)=O)c1ccccc1OCCO)c1cc(C(=O)OC)ccc1OC` displayed a z-score of -0.733.
`C=CCC(OC(C)=O)[C@@H]1[C@@H](N(Cc2cc3ccccc3o2)C(=O)Cc2ccc(OC)cc2)c2cc(OCCCO)ccc2N1C(=O)c1ccc2ccccc2c1` (stereo partly specified) had a z-score of 0.559.
For the molecule `O=C1C2C=CC(C(O)c3c(F)cccc3Cl)N(Nc3ccccc3F)C2C(=O)N1c1ccccc1` (stereo unspecified), the z-score is -0.514.
Turning to `CN(C)C(=O)[C@]1(Cc2ccccc2)N=C(c2ccc(OCCCO)cc2)O[C@@H]1c1ccccc1N=[N+]=[N-]`, the z-score came to 0.0986.
